Results taken from ChEMBL document CHEMBL1961873, “Compounds: GSK PKIS; Assays: Nanosyn kinase panel” (2012).

Experiments:
[1] = target: Leukocyte tyrosine kinase receptor (Homo sapiens) (UniProt P29376); conditions: at 1 µM;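 note: each value is the mean inhibition of LTK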
[2] = target: Tyrosine-protein kinase Lyn (Homo sapiens) (UniProt P07948); conditions: at 0.1 µM
[3] = target: Tyrosine-protein kinase Lyn (Homo sapiens) (UniProt P07948); conditions: at 1 µM
[4] = target: Tyrosine-protein kinase Lyn (Homo sapiens) (UniProt P07948); conditions: at 0.1 µM; remark: listed apart in the source
[5] = target: Tyrosine-protein kinase Lyn (Homo sapiens) (UniProt P07948); conditions: at 1 µM; remark: listed apart in the source
[6] = target: T1, Tyrosine-protein kinase Mer (Homo sapiens) (UniProt Q12866); conditions: at 0.1 µM
T1 sequence (whole entry): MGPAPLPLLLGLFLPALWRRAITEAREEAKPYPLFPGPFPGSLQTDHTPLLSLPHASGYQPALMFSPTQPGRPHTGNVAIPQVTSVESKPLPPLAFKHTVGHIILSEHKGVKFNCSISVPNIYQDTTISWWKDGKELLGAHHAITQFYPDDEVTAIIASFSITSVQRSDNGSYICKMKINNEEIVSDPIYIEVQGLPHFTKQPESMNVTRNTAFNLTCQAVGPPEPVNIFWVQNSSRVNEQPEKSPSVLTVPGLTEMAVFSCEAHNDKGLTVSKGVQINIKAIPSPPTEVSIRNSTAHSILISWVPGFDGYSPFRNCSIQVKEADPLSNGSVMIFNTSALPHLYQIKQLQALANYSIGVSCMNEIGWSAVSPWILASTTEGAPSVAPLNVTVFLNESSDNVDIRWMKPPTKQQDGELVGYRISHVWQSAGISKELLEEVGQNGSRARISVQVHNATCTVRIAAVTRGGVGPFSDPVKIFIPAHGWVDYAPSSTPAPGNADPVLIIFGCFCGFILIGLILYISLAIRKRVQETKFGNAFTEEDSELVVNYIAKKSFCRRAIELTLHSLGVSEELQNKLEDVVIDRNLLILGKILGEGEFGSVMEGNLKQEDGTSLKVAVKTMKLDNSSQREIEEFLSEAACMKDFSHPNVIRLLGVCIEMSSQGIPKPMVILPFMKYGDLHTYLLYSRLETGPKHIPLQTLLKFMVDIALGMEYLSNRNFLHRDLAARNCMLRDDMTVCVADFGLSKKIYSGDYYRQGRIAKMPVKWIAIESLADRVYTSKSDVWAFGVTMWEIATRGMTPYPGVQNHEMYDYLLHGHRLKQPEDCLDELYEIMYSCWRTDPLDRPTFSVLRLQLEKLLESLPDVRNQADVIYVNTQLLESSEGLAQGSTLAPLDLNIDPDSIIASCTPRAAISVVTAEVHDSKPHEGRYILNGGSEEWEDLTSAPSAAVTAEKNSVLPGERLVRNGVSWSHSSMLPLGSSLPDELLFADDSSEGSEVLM

[7] = target: T1, Tyrosine-protein kinase Mer (Homo sapiens); conditions: at 1 µM
[8] = target: Hepatocyte growth factor receptor (Homo sapiens) (UniProt P08581); conditions: at 0.1 µM
[9] = target: Hepatocyte growth factor receptor (Homo sapiens) (UniProt P08581); conditions: at 1 µM
[10] = target: T2, Muscle, skeletal receptor tyrosine-protein kinase (Homo sapiens) (UniProt O15146); conditions: at 0.1 µM
T2 sequence (whole entry): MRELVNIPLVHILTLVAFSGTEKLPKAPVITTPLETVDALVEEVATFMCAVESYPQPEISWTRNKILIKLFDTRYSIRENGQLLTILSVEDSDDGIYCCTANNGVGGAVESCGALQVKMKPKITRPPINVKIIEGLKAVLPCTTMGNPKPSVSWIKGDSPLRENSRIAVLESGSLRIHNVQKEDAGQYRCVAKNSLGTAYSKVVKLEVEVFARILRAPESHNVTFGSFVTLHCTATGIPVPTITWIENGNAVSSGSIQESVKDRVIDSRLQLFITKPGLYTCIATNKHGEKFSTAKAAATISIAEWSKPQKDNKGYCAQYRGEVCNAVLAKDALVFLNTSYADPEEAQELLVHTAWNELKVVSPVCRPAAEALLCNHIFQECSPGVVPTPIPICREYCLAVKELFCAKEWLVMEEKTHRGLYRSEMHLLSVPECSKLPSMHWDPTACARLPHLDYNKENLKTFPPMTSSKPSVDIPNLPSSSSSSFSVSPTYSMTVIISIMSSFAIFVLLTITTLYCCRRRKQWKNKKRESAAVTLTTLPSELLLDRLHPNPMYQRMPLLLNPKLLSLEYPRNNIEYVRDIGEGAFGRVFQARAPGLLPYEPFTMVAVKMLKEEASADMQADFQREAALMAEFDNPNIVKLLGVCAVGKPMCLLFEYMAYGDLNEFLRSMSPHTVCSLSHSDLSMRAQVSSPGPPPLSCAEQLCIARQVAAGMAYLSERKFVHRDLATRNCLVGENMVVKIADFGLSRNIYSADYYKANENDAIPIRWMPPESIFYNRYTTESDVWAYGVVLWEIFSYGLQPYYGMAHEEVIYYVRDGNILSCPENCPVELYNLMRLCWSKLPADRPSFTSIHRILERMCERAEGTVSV

[11] = target: T2, Muscle, skeletal receptor tyrosine-protein kinase (Homo sapiens); conditions: at 1 µM
[12] = target: Platelet-derived growth factor receptor alpha (Homo sapiens) (UniProt P16234); conditions: at 0.1 µM
[13] = target: Platelet-derived growth factor receptor alpha (Homo sapiens) (UniProt P16234); conditions: at 1 µM
[14] = system: Platelet-derived growth factor receptor alpha (Homo sapiens), P16234 [D842V]; conditions: at 0.1 µM
[15] = system: Platelet-derived growth factor receptor alpha (Homo sapiens), P16234 [D842V]; conditions: at 1 µM
[16] = system: Platelet-derived growth factor receptor alpha (Homo sapiens), P16234 [T674I]; conditions: at 0.1 µM
[17] = system: Platelet-derived growth factor receptor alpha (Homo sapiens), P16234 [T674I]; conditions: at 1 µM
[18] = system: Platelet-derived growth factor receptor alpha (Homo sapiens), P16234 [V561D]; conditions: at 0.1 µM
[19] = system: Platelet-derived growth factor receptor alpha (Homo sapiens), P16234 [V561D]; conditions: at 1 µM
[20] = target: Platelet-derived growth factor receptor beta (Homo sapiens) (UniProt P09619); conditions: at 0.1 µM;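 note: reported value is the mean percent inhibition of the kinase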
Chain of Platelet-derived growth factor receptor beta (Homo sapiens) (P09619 whole entry): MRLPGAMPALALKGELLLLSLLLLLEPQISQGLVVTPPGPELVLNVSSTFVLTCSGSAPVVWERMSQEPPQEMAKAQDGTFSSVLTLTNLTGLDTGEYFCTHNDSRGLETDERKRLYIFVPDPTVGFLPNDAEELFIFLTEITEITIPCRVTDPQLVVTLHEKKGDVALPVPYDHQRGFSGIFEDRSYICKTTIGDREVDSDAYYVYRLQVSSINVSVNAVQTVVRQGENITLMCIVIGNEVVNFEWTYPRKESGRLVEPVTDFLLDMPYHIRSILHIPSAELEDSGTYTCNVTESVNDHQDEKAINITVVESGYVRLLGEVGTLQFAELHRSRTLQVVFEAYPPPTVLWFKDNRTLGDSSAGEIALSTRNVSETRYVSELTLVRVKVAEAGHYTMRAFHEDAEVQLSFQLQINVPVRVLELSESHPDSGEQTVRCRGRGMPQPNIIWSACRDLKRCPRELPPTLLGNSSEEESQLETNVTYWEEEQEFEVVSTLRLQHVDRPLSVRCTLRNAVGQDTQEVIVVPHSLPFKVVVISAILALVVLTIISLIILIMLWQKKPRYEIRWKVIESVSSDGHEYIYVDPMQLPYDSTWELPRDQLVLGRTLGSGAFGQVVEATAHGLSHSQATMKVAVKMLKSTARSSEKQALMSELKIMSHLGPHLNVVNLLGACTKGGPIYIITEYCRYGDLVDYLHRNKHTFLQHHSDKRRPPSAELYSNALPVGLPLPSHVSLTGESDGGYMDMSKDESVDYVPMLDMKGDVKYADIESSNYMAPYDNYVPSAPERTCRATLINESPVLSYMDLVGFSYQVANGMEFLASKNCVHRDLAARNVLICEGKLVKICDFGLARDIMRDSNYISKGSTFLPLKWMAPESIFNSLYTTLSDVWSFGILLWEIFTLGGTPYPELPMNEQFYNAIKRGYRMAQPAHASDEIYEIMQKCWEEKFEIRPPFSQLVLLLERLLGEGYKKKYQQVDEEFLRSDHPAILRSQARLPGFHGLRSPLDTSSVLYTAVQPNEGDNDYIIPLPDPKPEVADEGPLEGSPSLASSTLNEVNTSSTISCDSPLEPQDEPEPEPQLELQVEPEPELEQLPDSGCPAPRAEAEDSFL

Chain of Platelet-derived growth factor receptor alpha (Homo sapiens), P16234 [T674I] (P16234 whole entry T674I): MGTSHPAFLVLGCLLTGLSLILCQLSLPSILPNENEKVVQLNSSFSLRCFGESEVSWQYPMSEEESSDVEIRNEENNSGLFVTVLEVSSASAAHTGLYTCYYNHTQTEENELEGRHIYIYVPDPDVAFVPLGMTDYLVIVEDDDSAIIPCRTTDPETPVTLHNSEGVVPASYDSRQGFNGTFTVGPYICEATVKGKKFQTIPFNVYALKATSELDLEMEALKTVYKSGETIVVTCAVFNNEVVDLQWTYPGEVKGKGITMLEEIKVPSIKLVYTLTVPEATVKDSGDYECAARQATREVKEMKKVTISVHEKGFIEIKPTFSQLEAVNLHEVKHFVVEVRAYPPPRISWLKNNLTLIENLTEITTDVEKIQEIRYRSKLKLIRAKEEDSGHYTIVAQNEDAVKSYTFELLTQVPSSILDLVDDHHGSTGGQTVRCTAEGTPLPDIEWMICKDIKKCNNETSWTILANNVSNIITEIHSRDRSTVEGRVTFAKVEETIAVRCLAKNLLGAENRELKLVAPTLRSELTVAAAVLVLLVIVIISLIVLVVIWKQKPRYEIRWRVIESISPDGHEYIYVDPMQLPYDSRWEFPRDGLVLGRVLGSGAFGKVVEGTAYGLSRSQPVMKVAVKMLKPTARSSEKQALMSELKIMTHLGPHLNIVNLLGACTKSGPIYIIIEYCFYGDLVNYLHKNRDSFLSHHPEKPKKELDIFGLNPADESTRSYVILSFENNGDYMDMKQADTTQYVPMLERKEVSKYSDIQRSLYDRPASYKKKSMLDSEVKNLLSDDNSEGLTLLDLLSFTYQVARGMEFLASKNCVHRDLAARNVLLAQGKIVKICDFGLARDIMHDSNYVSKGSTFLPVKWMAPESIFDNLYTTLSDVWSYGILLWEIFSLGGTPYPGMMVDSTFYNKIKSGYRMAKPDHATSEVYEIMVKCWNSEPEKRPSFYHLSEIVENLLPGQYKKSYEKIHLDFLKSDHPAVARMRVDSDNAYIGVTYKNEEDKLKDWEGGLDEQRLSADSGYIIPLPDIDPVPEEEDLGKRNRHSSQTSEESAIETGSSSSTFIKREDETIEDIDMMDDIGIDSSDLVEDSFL
Chain of Platelet-derived growth factor receptor alpha (Homo sapiens), P16234 [D842V] (P16234 whole entry D842V): as the sequence (P16234 whole entry T674I) above, with I674T, D842V counted along it
Chain of Platelet-derived growth factor receptor alpha (Homo sapiens) (P16234 whole entry): as the sequence (P16234 whole entry T674I) above, with I674T counted along it
Chain of Tyrosine-protein kinase Lyn (Homo sapiens) (P07948 2-512 limits assumed): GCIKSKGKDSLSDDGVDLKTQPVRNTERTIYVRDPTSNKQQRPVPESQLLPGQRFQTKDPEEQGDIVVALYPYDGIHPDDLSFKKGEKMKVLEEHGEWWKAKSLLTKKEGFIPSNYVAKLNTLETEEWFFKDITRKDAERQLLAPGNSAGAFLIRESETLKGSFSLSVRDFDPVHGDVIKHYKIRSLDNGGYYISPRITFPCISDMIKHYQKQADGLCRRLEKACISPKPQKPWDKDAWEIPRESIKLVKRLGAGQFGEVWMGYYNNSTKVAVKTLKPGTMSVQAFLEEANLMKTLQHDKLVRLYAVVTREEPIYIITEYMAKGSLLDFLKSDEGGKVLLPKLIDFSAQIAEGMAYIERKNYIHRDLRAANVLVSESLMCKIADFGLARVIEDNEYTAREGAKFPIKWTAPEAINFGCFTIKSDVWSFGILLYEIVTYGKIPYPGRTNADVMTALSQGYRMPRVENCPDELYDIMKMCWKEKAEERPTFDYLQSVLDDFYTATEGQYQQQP

Row | Compound | inhibition [1] [%] | inhibition [2] [%] | inhibition [3] [%] | inhibition [4] [%] | inhibition [5] [%] | inhibition [6] [%] | inhibition [7] [%] | inhibition [8] [%] | inhibition [9] [%] | inhibition [10] [%] | inhibition [11] [%] | inhibition [12] [%] | inhibition [13] [%] | inhibition [14] [%] | inhibition [15] [%] | inhibition [16] [%] | inhibition [17] [%] | inhibition [18] [%] | inhibition [19] [%] | inhibition [20] [%]
1 | O=C(Nc1n[nH]c2nc(-c3ccco3)c(Br)cc12)C1CC1 | 0.72 | 4.37 | 4.24 | 2.54 | 3.6 | 1.42 | 4.5 | 1.38 | 6.65 | 2.24 | 6.32 | 4.56 | 12.9 | 0.77 | 4.15 | 5.19 | 6.07 | 0.75 | 4.4 | 3.97
2 | COC(=O)Nc1nc2cc(Oc3ccc(NC(=O)Nc4cccc(C(=O)O)c4)cc3)ccc2[nH]1 | -0.52 | 0.39 | 5.81 | 0.48 | 2.9 | 0.61 | 2.01 | -0.09 | 11.4 | -0.16 | 2.82 | 10.8 | 39.3 | 0.99 | 1.56 | 6.17 | 35.1 | 18.8 | 43.9 | 6.26
3 | c1cnn2ncc(-c3ccnc(Nc4ccc5c(c4)OCCO5)n3)c2c1 | 21.9 | 7.12 | 12.7 | 4.02 | 11 | 4.03 | 19.6 | 3.78 | 16.8 | 5.35 | 26.9 | 16.1 | 51.5 | 6.44 | 40.6 | 16.9 | 74.7 | 23.3 | 61.7 | 18.4
4 | NCc1ccc(-c2nc(-c3ccc(Cl)c(O)c3)c(-c3ccncc3)[nH]2)cc1 | 1.88 | 6.73 | 42.8 | 4.81 | 37.1 | -0.12 | 6.1 | 5.53 | 14.5 | 0.08 | 2.08 | 6.86 | 25.6 | 6.11 | 31 | 2.74 | 2.2 | 5.6 | 25.9 | 7.07
5 | CCn1c(-c2nonc2N)nc2c(C#CC(C)(C)O)nc(OC[C@@H](N)c3ccccc3)cc21 | 9.21 | -0.29 | 1.01 | -1.22 | 0.53 | -0.92 | 0.47 | -2.86 | -4.52 | -0.69 | 2.97 | 3.38 | 30.9 | 3.93 | 39 | 1.39 | 27.6 | -2.3 | 19.5 | 7.96
6 | CS(=O)(=O)CCNCc1ccc(-c2ccc3ncnc(Nc4ccc(OCc5ccccc5)c(Cl)c4)c3c2)o1 | 4.23 | 1.21 | 6.25 | 1.19 | 5.08 | 4.37 | 30.6 | 5.04 | 7.4 | 3.89 | 4.27 | 6.84 | 9.41 | 2.28 | 2.49 | 8.72 | 11.1 | 4.4 | 4.91 | 2.08
7 | CCn1c(-c2nonc2N)nc2cncc(C(=O)N3CCNCC3)c21 | 5.18 | 5.29 | 5.94 | 1.79 | 4.29 | 1.99 | 2.33 | 2.94 | 2.13 | 3.39 | 4.88 | 6.44 | 9.34 | 1.69 | 6.27 | 4.21 | 6.95 | 1.16 | 4.29 | 1.44
8 | COc1ccc(-c2coc3ncnc(N)c23)cc1 | 2.3 | 5.38 | 5.54 | 3.09 | 7.61 | 2.63 | 2.9 | 10 | 6.47 | 4.06 | 9.1 | 8.72 | 16.2 | 3.41 | 6.25 | 5.4 | 5.37 | 6.46 | 28 | 3.23
9 | O=C1NC(=O)C(c2ccccc2Cl)=C1Nc1cccc(O)c1 | 1.2 | 5.68 | 3.94 | 1.34 | 2.65 | 1.63 | 4.66 | 1.79 | -0.4 | 3.23 | 6.51 | 5.26 | 9.63 | 0.89 | -0.58 | 1.6 | 2.66 | 1.34 | 2.14 | 4.9
10 | NS(=O)(=O)c1ccc(N/N=C2\C(=O)Nc3ccc(C(=O)NCCc4c[nH]cn4)cc32)cc1 | 7.32 | 8.15 | 15.6 | 5.07 | 12.6 | 0.87 | 4.99 | 8.81 | 12.3 | 10.8 | 43.1 | 23.6 | 65.6 | 15.9 | 62.5 | 6.94 | 14.5 | 12.9 | 54.9 | 38.6
11 | CC1=C(C(=O)Nc2ccc3[nH]ncc3c2)C(c2ccc(F)cc2)NC(=O)N1 (stereo not given) | 1.52 | 2.06 | 2.69 | 0.99 | 1.73 | 1.43 | 0.93 | 3 | 14.9 | 1.49 | 5.88 | 4.38 | 10.7 | 1.76 | 3.2 | 3.58 | 3.03 | 3.01 | 3.64 | 3.65
